The values below come from PubChem BioAssay (NCATS).

Molecules are shown by their SMILES. Records with an inconclusive call do not appear. A number with no mark means an inactive call. Active and inactive are the calls of the source. Calls come from the whole dose curve; as a rule, active = well fitted curve in the direction sought with a large enough effect; inconclusive = small, poorly fitted or top-dose-only effect, or another doubt; inactive = no such curve, though single readings can be large; an effect the other way counts as inactive or inconclusive.

Assay [1] in a line: qHTS assay to identify small molecule inhibitors of chordoma cells - UCH-1 (AID 1259355). For Potency: series mostly up to about 46 µM. Note: nearly all actives have a fitted effect of over 55% in size. A digest of the protocol: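 Screening used approved and investigational drugs in 15-point titration against 800 seeded cells per well. A fixed combination of auranofin with camptothecin, doxorubicin, rubitecan and topotecan followed compound addition, and growth was scored by CellTiter-Glo after 48hr.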
A general note: In qHTS, concentration-response curves come from the screen itself.

Assay [2] in a line: qHTS assay to identify small molecule inhibitors of chordoma cells - UCH-2 (AID 1259356).
Assay [3] can be described thus: P-glycoprotein substrates identified in KB-8-5-11 adenocarcinoma cell line, qHTS therapeutic library screen (AID 1346987). Note: nearly all actives have a fitted effect of over 65% in size. To be noted: outcome: dose series up to 44.5 µM unless noted. A digest of the protocol: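 Luminescence from CellTiter-Glo, read 5 min after addition, quantified survival of KB-8-5-11 (P-gp-overexpressing) cells exposed to compounds for 72 h. AC50 was derived from concentration-response curves.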
Potency is the fitted concentration of half-maximal effect.

With `COc1cc(S(C)=O)ccc1-c1nc2ncccc2[nH]1` (centres undefined), the Potency entry in assay [1], in assay [2] and in assay [3] was “inactive” each time.
With `CC(C)(C)NCC(O)CSc1nc(-c2ccc(C(N)=O)s2)cs1` (centres undefined), the Potency entry in assay [1], in assay [2] and in assay [3] was “inactive” each time.
Consider `CC(C)O`, for which the Potency result in assay [1], in assay [2] and in assay [3] was “inactive” in each case.
As to `COc1c(O[C@@H]2O[C@H](CO)[C@@H](O)[C@H](O)[C@H]2O)cc2c(c1OC)-c1ccc(SC)c(=O)cc1[C@@H](NC(C)=O)CC2`, the Potency entry in assay [1], in assay [2] and in assay [3] was “inactive” each time.
`Cc1ccc(S(=O)(=O)NCl)cc1`: the Potency result in assay [1], in assay [2] and in assay [3] was “inactive” in each case.
Turning to `CC(C)(Oc1ccc(C2CCCc3ccccc32)cc1)C(=O)O` (centres undefined), the Potency entry in assay [1], in assay [2] and in assay [3] was “inactive” in each case.
As to `c1ccc2ccccc2c1`, the Potency result in assay [1], in assay [2] and in assay [3] was “inactive” throughout.
For the molecule `Cc1c(Cl)cccc1Nc1ncccc1C(=O)O`, the Potency entry in assay [1], in assay [2] and in assay [3] was “inactive” in each case.
For the molecule `CO/N=C(\C(=O)N[C@@H]1C(=O)N2C(C(=O)O)=C(CSc3nc(C)c(CC(=O)O)s3)CS[C@H]12)c1csc(N)n1`, the Potency result in assay [1], in assay [2] and in assay [3] was “inactive” throughout.
As for `O=C(O)CC/C=C\CC[C@@H]1[C@@H](N2CCCCC2)[C@@H](O)C[C@@H]1OCc1ccc(-c2ccccc2)cc1`, the Potency entry in assay [1], in assay [2] and in assay [3] was “inactive” throughout.
As to `CCN1\C(=C/C=C/C=C/c2sc3ccccc3[n+]2CC)Sc2ccccc21`, the Potency in assay [1] was 14.1 µM (active); in assay [2], 18.3 µM (active); in assay [3] it was 16.4 µM (active).
In the case of `O=C1c2ccccc2C(=O)C1c1ccc(Cl)cc1`, the Potency result in assay [1], in assay [2] and in assay [3] was “inactive” in each case.
Regarding `CC(C)(O/N=C(\C(=O)N[C@@H]1C(=O)N2C(C(=O)[O-])=C(C[n+]3ccccc3)CS[C@H]12)c1csc(N)n1)C(=O)O`, the Potency entry in assay [1], in assay [2] and in assay [3] was “inactive” throughout.
On to `CC(C)c1nc(N(C)S(C)(=O)=O)nc(-c2ccc(F)cc2)c1/C=C/C(O)CC(O)CC(=O)O` (centres undefined), for which the Potency result in assay [1], in assay [2] and in assay [3] was “inactive” each time.
In the case of `NC(N)=NCC1COC2(CCCCC2)O1` (centres undefined), the Potency entry in assay [1], in assay [2] and in assay [3] was “inactive” throughout.
As to `Cc1nc(NS(=O)(=O)c2ccc(N)cc2)nc(C)c1Br`, the Potency entry in assay [1], in assay [2] and in assay [3] was “inactive” each time.
Turning to `Cc1ncc(COP(=O)(O)O)c(CN)c1O`, the Potency result in assay [1], in assay [2] and in assay [3] was “inactive” in each case.
Turning to `CC1C(=O)CC2C3(C)CCC2(C(C)C(=O)O)C(=O)C13` (centres undefined), the Potency result in assay [1], in assay [2] and in assay [3] was “inactive” each time.
Regarding `CCN1C(=O)NC(c2ccccc2)C1=O` (centres undefined), the Potency entry in assay [1], in assay [2] and in assay [3] was “inactive” throughout.
`Nc1ncnc2c1ncn2[C@H]1CC[C@@H](CO)O1`: the Potency result in assay [1], in assay [2] and in assay [3] was “inactive” each time.
With `CCOc1ccc(S(=O)(=O)O)c2cccnc12`, the Potency result in assay [1], in assay [2] and in assay [3] was “inactive” throughout.
As to `O=C(O)CCC/C=C\C[C@@H]1[C@@H](/C=C/[C@@H](O)COc2cccc(C(F)(F)F)c2)[C@H](O)C[C@@H]1O`, the Potency result in assay [1], in assay [2] and in assay [3] was “inactive” each time.
With `CC(C)CCCC(C)NC(C)C` (centres undefined), the Potency entry in assay [1], in assay [2] and in assay [3] was “inactive” throughout.
As for `CCOC(=O)Oc1c(OC)cc(C(=O)O[C@@H]2C[C@@H]3CN4CCc5c([nH]c6cc(OC)ccc56)[C@H]4C[C@@H]3[C@H](C(=O)OC)[C@H]2OC)cc1OC`, the Potency entry in assay [1], in assay [2] and in assay [3] was “inactive” each time.
Regarding `CC(=C\c1ccccc1)/C=C1/SC(=S)N(CC(=O)O)C1=O`, the Potency entry in assay [1], in assay [2] and in assay [3] was “inactive” each time.
Take `CO[C@H]1O[C@@H]2O[C@@]3(C)CC[C@H]4[C@H](C)CC[C@@H]([C@H]1C)[C@@]24OO3`: the Potency result in assay [1], in assay [2] and in assay [3] was “inactive” in each case.
On to `COc1ccc(C(=O)CCC(=O)O)c2ccccc12`, for which the Potency entry in assay [1], in assay [2] and in assay [3] was “inactive” each time.
Regarding `CCCCC/C=C\C/C=C\C/C=C\CCCCC(=O)O`, the Potency entry in assay [1], in assay [2] and in assay [3] was “inactive” throughout.
Turning to `C[S+](C)CCC(N)C(=O)O` (centres undefined), the Potency result in assay [1], in assay [2] and in assay [3] was “inactive” in each case.
For `C[C@H](N)C(=O)N[C@@H](C)P(=O)(O)O`, the Potency entry in assay [1], in assay [2] and in assay [3] was “inactive” each time.
For the molecule `O=C1C2CC3CC1CC(O)(C3)C2`, the Potency result in assay [1], in assay [2] and in assay [3] was “inactive” in each case.
Consider `CO/N=C(\C(=O)N[C@@H]1C(=O)N2C(C(=O)O)=C(C[N+]3(C)CCCC3)CS[C@H]12)c1csc(N)n1`, for which the Potency entry in assay [1], in assay [2] and in assay [3] was “inactive” throughout.
As to `C[C@@H](O)[C@H]1C(=O)N2C(C(=O)[O-])=C(SC3Cn4cnc[n+]4C3)[C@H](C)[C@H]12` (some centres undefined), the Potency result in assay [1], in assay [2] and in assay [3] was “inactive” each time.
For the molecule `NCC(O)CC(=O)O` (centres undefined), the Potency result in assay [1], in assay [2] and in assay [3] was “inactive” in each case.
`NC(N)=O`: the Potency entry in assay [1], in assay [2] and in assay [3] was “inactive” each time.
In the case of `FC(F)OC(Cl)C(F)(F)F` (centres undefined), the Potency entry in assay [1], in assay [2] and in assay [3] was “inactive” throughout.
In the case of `O=C(CCCN1CCN2CCCC2C1)c1ccc(F)cc1` (centres undefined), the Potency entry in assay [1], in assay [2] and in assay [3] was “inactive” throughout.
Regarding `CCCCCCCCCc1ccc(OCCOCCO)cc1`, the Potency entry in assay [1] and in assay [2] was “inactive” in each case. The Potency in assay [3] is 4.61 µM (active).
